Results filed as inconclusive are left out. Active and inactive are the calls of the source. The calls were made as follows, unless noted: active = hit-call score of the fitted dose curve at least 0.9, where 1 is the maximum; inactive = score below 0.9.
Key:
[1] = read-out: Monokine induced gamma interferon (MIG), CXCL9 (gene 4283); test: BSK_3C_MIG: BioMAP Diversity Plus: 3C Assay for Monokine induced gamma interferon (MIG) Biomarker Activity (AID 2283021); settings: primary human endothelial cells (HUVEC); actives raise or lower the signal
Procedure, shortened: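 ELISA measurement of MIG in human umbilical vein endothelial cells 24 h after treatment. Cytotoxicity tracked by SRB staining in parallel cultures; gain or loss of signal fitted relative to DMSO.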

[2] = BSK_3C_SRB: Viability Assessment in the BioMAP Diversity Plus: 3C Assay (AID 2283023); settings: primary human endothelial cells (HUVEC);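 also: fitted both ways against DMSO so a hit may be signal rise or drop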
Procedure, shortened: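 Cells were dosed with chemical, cultured 24 h, fixed with 10% TCA, stained with 0.1% SRB and read at 560 nm. Human umbilical vein endothelium was used; DMSO served as negative control and baseline.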

[3] = read-out: Matrix Metallopeptidase 1 (MMP1), MMP1 (gene 4312); test: BSK_BE3C_MMP1: BioMAP Diversity Plus: BE3C Assay for Matrix Metallopeptidase 1 (MMP1) Biomarker Activity (AID 2283024); settings: primary human bronchial epithelial cells; actives raise or lower the signal
Procedure, shortened: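 ELISA measurement of MMP-1 after 24 h compound exposure of primary human bronchial epithelial cells. Changes in either direction fitted relative to DMSO; parallel SRB staining checked overt cytotoxicity.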

[4] = BSK_3C_Vis: BioMAP Diversity Plus: 3C Assay for Morphology Visualization (AID 2283025); settings: primary human endothelial cells (HUVEC);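 also: fitted both ways so gain or loss versus DMSO counts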;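 as to AC50: light microscopy image of cell morphology used as background control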
Procedure, shortened: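 Light-microscopy visualization of HUVEC cultures at 24 h post-treatment, with DMSO as baseline for bidirectional fitting.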

[5] = read-out: Pselectin, SELP (gene 6403); test: BSK_4H_Pselectin: BioMAP Diversity Plus: 4H Assay for Pselectin Biomarker Activity (AID 2283026); settings: primary human endothelial cells (HUVEC); actives raise or lower the signal
Procedure, shortened: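 ELISA of surface P-selectin on HUVEC, 24 h after dosing, with parallel SRB staining (0.1% after 10% TCA fixation, 560 nm) for overt cytotoxicity. Activity fitted in both directions relative to DMSO.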

[6] = BSK_4H_SRB: Viability Assessment in the BioMAP Diversity Plus: 4H Assay (AID 2283027); settings: primary human endothelial cells (HUVEC);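 also: cells exposed to compound for 24 h before staining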;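 as to AC50: curves fitted both ways versus DMSO so AC50 may be loss or gain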
Procedure, shortened: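 HUVEC, 24 h post-dose; 10% TCA fix, 0.1% SRB stain, A560 nm. Total protein = overt cytotoxicity, parallel to biomarker read. Bidirectional fit vs DMSO baseline.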

[7] = BSK_BE3C_SRB: Viability Assessment in the BioMAP Diversity Plus: BE3C Assay (AID 2283028); settings: primary human bronchial epithelial cells
Procedure, shortened: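 Overt cytotoxicity was assessed as total protein in confluent human primary bronchial epithelial cultures 24 h after chemical addition, using 0.1% sulforhodamine B staining read at 560 nm.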

[8] = read-out: Thrombomodulin, THBD (gene 7056); test: BSK_3C_Thrombomodulin: BioMAP Diversity Plus: 3C Assay for Thrombomodulin Biomarker Activity (AID 2283029); settings: primary human endothelial cells (HUVEC); actives raise or lower the signal
Procedure, shortened: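 ELISA measurement of thrombomodulin on HUVEC surface 24 h after chemical dosing; activity fitted in both directions relative to DMSO vehicle.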

[9] = read-out: Urokinase-type plasminogen activator receptor (uPAR), PLAUR (gene 5329); test: BSK_4H_uPAR: BioMAP Diversity Plus: 4H Assay for Urokinase-type plasminogen activator receptor (uPAR) Biomarker Activity (AID 2283030); settings: primary human endothelial cells (HUVEC); actives raise or lower the signal
Procedure, shortened: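 Chemicals are dosed onto human vascular endothelial primary cells (umbilical vein). After 24 h, uPAR is read by ELISA. Gain or loss of signal is fitted relative to DMSO.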

[10] = read-out: Vascular endothelial growth factor receptor 2 (Homo sapiens) (UniProt P35968); test: BSK_4H_VEGFRII: BioMAP Diversity Plus: 4H Assay for Vascular endothelial growth factor receptor 2 (VEGFR2) Biomarker Activity (AID 2283031); settings: primary human endothelial cells (HUVEC); actives raise or lower the signal;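 as to AC50: cell-surface VEGFR2 protein level quantified by ELISA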
Procedure, shortened: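 VEGFRII levels on human vascular endothelial primary cells were determined by ELISA at 24 hours post-dosing, with gain- or loss-of-signal fitted against DMSO controls.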

[11] = read-out: Human Leukocyte Antigen - DR isotype (HLADR), HLA-DRA (gene 3122); test: BSK_BE3C_HLADR: BioMAP Diversity Plus: BE3C Assay for Human Leukocyte Antigen - DR isotype (HLADR) Biomarker Activity (AID 2283032); settings: primary human bronchial epithelial cells; actives raise or lower the signal
Procedure, shortened: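 Cell-surface HLA-DR ELISA readout at 24 h after dosing in the BE3C primary human lung bronchial epithelial system; gain or loss of signal against DMSO, with parallel sulforhodamine B staining of total protein for overt cytotoxicity.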

[12] = read-out: Vascular cell adhesion molecule 1 (VCAM1), VCAM1 (gene 7412); test: BSK_4H_VCAM1: BioMAP Diversity Plus: 4H Assay for Vascular cell adhesion molecule 1 (VCAM1) Biomarker Activity (AID 2283033); settings: primary human endothelial cells (HUVEC); actives raise or lower the signal
Procedure, shortened: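 VCAM-1 ELISA read 24 h after chemical dosing of HUVEC in the BioMAP 4H system, with gain or loss of signal fitted relative to DMSO. Parallel SRB staining (560 nm) checked overt cytotoxicity.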

[13] = read-out: Interferon-gamma inducible Protein 10 (IP10), CXCL10 (gene 3627); test: BSK_BE3C_IP10: BioMAP Diversity Plus: BE3C Assay for Interferon-gamma inducible Protein 10 (IP10) Biomarker Activity (AID 2283034); settings: primary human bronchial epithelial cells; actives raise or lower the signal
Procedure, shortened: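 IP-10 quantified by ELISA in human primary bronchial epithelial cell cultures at 24 hours post-dosing. Gain or loss of signal fitted relative to DMSO; parallel SRB staining assessed overt cytotoxicity.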

[14] = read-out: Monokine induced gamma interferon (MIG), CXCL9 (gene 4283); test: BSK_BE3C_MIG: BioMAP Diversity Plus: BE3C Assay for Monokine induced gamma interferon (MIG) Biomarker Activity (AID 2283035); settings: primary human bronchial epithelial cells; actives raise or lower the signal
Procedure, shortened: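 Dose cells (human primary bronchial epithelial), incubate 24 h, quantify MIG by ELISA, then fit concentration–response in both directions relative to DMSO control.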

[15] = read-out: Transforming growth factor beta 1 (TGFb1), TGFB1 (gene 7040); test: BSK_BE3C_TGFb1: BioMAP Diversity Plus: BE3C Assay for Transforming growth factor beta 1 (TGFb1) Biomarker Activity (AID 2283036); settings: primary human bronchial epithelial cells; actives raise or lower the signal
Procedure, shortened: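 ELISA readout of TGF-b1 from human lung bronchial epithelial primary cells, taken 24 h post-treatment. Gain or loss of signal fitted relative to DMSO baseline, with parallel SRB staining for overt cytotoxicity.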

[16] = read-out: Plasminogen activator inhibitor-1 (PAI1), SERPINE1 (gene 5054); test: BSK_BE3C_PAI1: BioMAP Diversity Plus: BE3C Assay for Plasminogen activator inhibitor-1 (PAI1) Biomarker Activity (AID 2283037); settings: primary human bronchial epithelial cells; actives raise or lower the signal
Procedure, shortened: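 PAI-1 was measured by ELISA in human primary bronchial epithelial cultures 24 h after chemical dosing, with cytotoxicity checked by SRB total-protein staining in parallel cultures. Activity was fitted in both directions relative to DMSO.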

[17] = read-out: urokinase plasminogen activator (uPA), PLAU (gene 5328); test: BSK_BE3C_uPA: BioMAP Diversity Plus: BE3C Assay for urokinase plasminogen activator (uPA) Biomarker Activity (AID 2283038); settings: primary human bronchial epithelial cells; actives raise or lower the signal
Procedure, shortened: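 Measured by ELISA: uPA from human primary bronchial epithelial cells 24 h after chemical treatment. Values derive from bidirectional curve fitting with DMSO serving as negative control. Total protein by SRB staining in parallel wells flagged overt cytotoxicity.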

[18] = read-out: Urokinase-type plasminogen activator receptor (uPAR), PLAUR (gene 5329); test: BSK_BE3C_uPAR: BioMAP Diversity Plus: BE3C Assay for Urokinase-type plasminogen activator receptor (uPAR) Biomarker Activity (AID 2283039); settings: primary human bronchial epithelial cells; actives raise or lower the signal
Procedure, shortened: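 uPAR levels were measured by ELISA after 24 h compound treatment of primary human bronchial epithelial cells, fitted in both directions relative to DMSO. Parallel SRB staining served as the cytotoxicity read-out.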

[19] = read-out: Interleukin-6 (IL6), IL6 (gene 3569); test: BSK_CASM3C_IL6: BioMAP Diversity Plus: CASM3C Assay for Interleukin-6 (IL6) Biomarker Activity for (AID 2283040); settings: primary human coronary artery smooth muscle cells; actives raise or lower the signal
[20] = molecular target: human Vitamin D Receptor (VDR), VDR (gene 7421) (UniProt P11473); test: ATG_VDR_TRANS: Attagene TRANS-FACTORIAL HepG2 Assay for human Vitamin D Receptor (VDR) (AID 2283022; active = hit-call score of the fitted dose curve at least 0.9, where 1 is the maximum)
Chain of human Vitamin D Receptor (VDR), VDR (gene 7421) (P11473 whole entry, looked up, the tested form may be a part): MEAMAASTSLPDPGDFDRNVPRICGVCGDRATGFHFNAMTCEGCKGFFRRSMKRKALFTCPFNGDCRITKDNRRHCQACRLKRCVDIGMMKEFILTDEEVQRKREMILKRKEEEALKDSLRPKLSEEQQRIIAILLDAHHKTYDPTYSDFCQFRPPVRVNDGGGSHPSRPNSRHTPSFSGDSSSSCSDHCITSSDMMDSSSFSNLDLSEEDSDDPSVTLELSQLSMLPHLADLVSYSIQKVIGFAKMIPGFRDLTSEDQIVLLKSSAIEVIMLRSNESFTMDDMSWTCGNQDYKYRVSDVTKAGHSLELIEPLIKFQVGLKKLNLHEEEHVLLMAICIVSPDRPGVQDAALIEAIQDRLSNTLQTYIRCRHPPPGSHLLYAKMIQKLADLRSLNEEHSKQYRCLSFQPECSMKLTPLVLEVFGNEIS
Procedure, shortened: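 Fluorescence of labelled reporter cDNA fragments, resolved by capillary electrophoresis, gives mRNA induction after 24 h treatment of HepG2 cells carrying transfected Gal4-fusion reporter units. Activity is fitted in the positive direction with DMSO as baseline.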

Measured: AC50

CCCCC(CC)CO[N+](=O)[O-] (configuration not stated)
active: [2] 34.9 µM | [4] 37.4 µM | [5] 30.6 µM | [6] 36.1 µM | [9] 33 µM | [10] 31.9 µM | [11] 32.6 µM | [12] 30.5 µM | [19] 31.8 µM
not listed: [20]
inactive: all other assays above

OCC(O)CCl (configuration not stated)
inactive: [20]

Nc1ncc([N+](=O)[O-])s1
not listed: [20]
inactive: all other assays above

CN(CCCC(=O)c1cccnc1)N=O
inactive: [20]

CCOP(=S)(OCC)Oc1ccc(S(C)=O)cc1 (configuration not stated)
not listed: [7] | [20]
inactive: all other assays above

Cc1ccc(N)cc1Cl
inactive: [20]

OCc1ccco1
not listed: [7]
inactive: all other assays above

Oc1cccc2cccnc12
inactive: [1] | [20] | [2] | [4] | [6] | [8] | [9] | [10] | [19]
active: [3] 2.73 µM | [5] 5.54 µM | [11] 3.53 µM | [12] 1.96 µM | [13] 3.88 µM | [14] 5.47 µM | [15] 5.43 µM | [16] 3.45 µM | [17] 3.44 µM | [18] 4.95 µM
